Experimental data taken from PubChem BioAssay AID1159580 (chemical genetic matrix, 2015).
Among all 5,500 compounds or so, about 2,000 (36%) were called active. Inconclusive results (about 18%) are left out. No stated cut-off is given here; in the data, active means normalized growth mostly below about 0.91 (no sharp cut-off); inconclusive means no clear call, values can overlap the other calls; inactive means mostly above about 0.92. Some of the results follow.

Experiment: chemical genetic growth profiling, strain panel (AID 1159580);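 further: tested at 20 µM; growth read once vehicle control cultures reached saturation at 30 °C; 1 = growth at the plate median or of vehicle wells; lower values mean less growth of the strain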
Settings: S. cerevisiae deletion strains, growth OD

Measured: normalized growth

COc1cc(-c2oc3cc(O)ccc3c(=O)c2O)ccc1O
inactive: locus YAL030W, strain snc1, hits give low values 0.977 | locus YBL061C, strain skt5, hits give low values 0.926 | locus YBR009C, strain hhf1, hits give low values 0.925 | locus YBR171W, strain sec66, hits give low values 1 | locus YCL011C, strain gbp2, hits give low values 0.942 | locus YCL016C, strain dcc1, hits give low values 0.961 | locus YCL061C, strain MRC1, hits give low values 0.993 | locus YCL069W, strain vba3, hits give low values 0.987 | locus YCR088W, strain abp1, hits give low values 1.02 | locus YDL005C, strain med2, hits give low values 1.03 | locus YDL040C, strain nat1, hits give low values 1.01 | locus YDR001C, strain nth1, hits give low values 1.02 | locus YDR159W, strain sac3, hits give low values 1.06 | locus YDR297W, strain sur2, hits give low values 0.958 | locus YDR335W, strain msn5, hits give low values 0.971 | locus YDR392W, strain spt3, hits give low values 0.868 | locus YEL003W, strain gim4, hits give low values 0.961 | locus YEL037C, strain rad23, hits give low values 0.972 | locus YEL061C, strain CIN8 (second series), hits give low values 1 | locus YER016W, strain bim1, hits give low values 0.986 | locus YER111C, strain swi4, hits give low values 0.979 | locus YER155C, strain BEM2 (second series), hits give low values 0.977 | locus YFR010W, strain ubp6, hits give low values 0.906 | locus YGL167C, strain pmr1, hits give low values 0.995 | locus YGL227W, strain vid30, hits give low values 1.04 | locus YGL240W, strain doc1, hits give low values 1.04 | locus YJL092W, strain hpr5, hits give low values 1.01 | locus YJL095W, strain BCK1 (second series), hits give low values 0.967 | locus YJL115W, strain asf1, hits give low values 1.01 | locus YJL129C, strain trk1, hits give low values 0.911 | locus YJL154C, strain vps35, hits give low values 1 | locus YKL160W, strain elf1, hits give low values 0.912 | locus YKR026C, strain gcn3, hits give low values 1.02 | locus YKR091W, strain srl3, hits give low values 1 | locus YLL001W, strain dnm1, hits give low values 0.959 | locus YLL026W, hits give low values 0.954 | locus YLL041C, strain sdh2, hits give low values 0.994 | locus YLR258W, strain gsy2, hits give low values 0.935 | locus YLR320W, strain mms22, hits give low values 0.9 | locus YLR342W, strain FKS1, hits give low values 0.966 | locus YLR370C, strain arc18, hits give low values 0.96 | locus YLR384C, strain iki3, hits give low values 0.987 | locus YML120C, strain ndi1, hits give low values 0.975 | locus YMR125W, strain sto1, hits give low values 1.11 | locus YMR129W, hits give low values 0.998 | locus YMR205C, strain PFK2, hits give low values 0.926 | locus YNL071W, strain lat1, hits give low values 0.96 | locus YNL248C, strain rpa49, hits give low values 0.968 | locus YNL322C, strain KRE1 (second series), hits give low values 1.03 | locus YNR049C, strain mso1, hits give low values 1 | locus YOR001W, strain rrp6, hits give low values 0.917 | locus YOR080W, strain dia2, hits give low values 1 | locus YOR265W, strain rbl2, hits give low values 0.968 | locus YOR290C, strain snf2, hits give low values 0.888 | locus YPL078C, strain atp4, hits give low values 0.927 | locus YPL106C, strain sse1, hits give low values 0.935 | locus YPL240C, strain hsp82, hits give low values 0.972
active: locus YAL021C, strain ccr4, hits give low values 0.743 | locus YAL026C, strain drs2, hits give low values 0.873 | locus YBR023C, strain chs3, hits give low values 0.861 | locus YBR231C, strain swc5, hits give low values 0.826 | locus YBR279W, strain paf1, hits give low values 0.853 | locus YDR069C, strain doa4, hits give low values 0.774 | locus YDR137W, strain rgp1, hits give low values 0.763 | locus YDR195W, strain ref2 1.18 [resistant] | locus YDR334W, strain swr1, hits give low values 0.887 | locus YER015W, strain faa2, hits give low values 0.859 | locus YGL173C, strain kem1, hits give low values 0.86 | locus YGL253W, strain hxk2, hits give low values 0.833 | locus YHR013C, strain ard1, hits give low values 0.814 | locus YHR027C, strain rpn1, hits give low values 0.788 | locus YHR142W, strain chs7, hits give low values 0.827 | locus YJL164C, strain tpk1, hits give low values 0.829 | locus YJL166W, strain qcr8, hits give low values 0.895 | locus YJL187C, strain SWE1, hits give low values 0.885 | locus YLR027C, strain aat2, hits give low values 0.902 | locus YLR221C, strain rsa3, hits give low values 0.899 | locus YLR262C, strain YPT6 (second series), hits give low values 0.748 | locus YLR357W, strain rsc2, hits give low values 0.8 | locus YMR058W, strain fet3, hits give low values 0.306 | locus YMR231W, strain pep5, hits give low values 0.906 | locus YNL209W, strain ssb2, hits give low values 0.647 | locus YOR070C, strain gyp1, hits give low values 0.873 | locus YOR083W, strain WHI5, hits give low values 0.85 | locus YOR106W, strain vam3, hits give low values 0.567 | locus YOR270C, strain vph1, hits give low values 0.542 | locus YPL051W, strain arl3, hits give low values 0.744
